Screening data (PubChem BioAssay)
Only some compounds are listed: those with a hit (about 11% of all), similar ones and a draw of the others.
OTUD3 block = inhibitors of human OTUD3 deubiquitinase. purified OTUD3, Ub-rhodamine fluorescence, 2 h. inhibition, % at 25 µM. hit rate 0.7% among 47,000
USP30 inh = human USP30 deubiquitinase inhibition | AID 1645860 | inhibition, % at 25 µM | purified USP30, Ub-rhodamine cleavage fluorescence | hit rate 5.3% among 47,000 | Q70CQ3
USP17 inh = inhibitors of human USP17 deubiquitinase. hit rate 6.5% among 47,000. inhibition, % at 50 µM. purified USP17, Ub-rhodamine cleavage fluorescence, 3 h. A8MUK1
Target sequence (A8MUK1 whole entry, looked up): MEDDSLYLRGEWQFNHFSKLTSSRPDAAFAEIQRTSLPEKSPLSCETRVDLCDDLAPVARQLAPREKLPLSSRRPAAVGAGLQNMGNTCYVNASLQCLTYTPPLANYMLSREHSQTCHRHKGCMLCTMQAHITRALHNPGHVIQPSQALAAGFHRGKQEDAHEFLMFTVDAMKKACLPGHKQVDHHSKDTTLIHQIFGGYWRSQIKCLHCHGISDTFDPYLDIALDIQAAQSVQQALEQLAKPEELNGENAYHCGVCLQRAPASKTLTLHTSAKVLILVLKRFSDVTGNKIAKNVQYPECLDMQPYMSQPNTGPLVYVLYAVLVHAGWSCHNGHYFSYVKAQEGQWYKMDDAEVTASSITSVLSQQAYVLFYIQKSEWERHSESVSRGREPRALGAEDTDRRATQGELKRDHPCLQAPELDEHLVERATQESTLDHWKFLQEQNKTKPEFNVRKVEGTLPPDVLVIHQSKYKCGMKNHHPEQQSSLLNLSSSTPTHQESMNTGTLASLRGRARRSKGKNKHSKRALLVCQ
USP28 block = blocks human USP28 ubiquitin-rhodamine cleavage; Q96RU2; purified USP28, Ub-rhodamine cleavage fluorescence, 30 min; inhibition, % at 25 µM; hit rate 3% among 47,000
* = called active by the depositor; . = no result shown. Rule as the data show it: active = inhibition above about 30%; inactive = the rest.

SMILES	OTUD3 block	USP30 inh	USP17 inh	USP28 block
O=C(Nc1cc(C(F)(F)F)cc(C(F)(F)F)c1)c1ccc(-c2ccccn2)s1	7.9	41.0*	18.9	12.4
CC(NC(=O)c1ccccc1)c1nc2ccccc2n1CC(=O)Nc1ccc(C#N)cc1 (centres undefined)	-0.1	-1.4	7.0	0.3
Cc1ccc(NC(=O)c2cccc(-n3cnnc3)n2)cc1	2.9	.	3.7	.
COc1ccc(NC(=O)C2Oc3ccc(C)cc3NC2=O)cc1Cl (centres undefined)	-5.7	15.9	75.1*	25.9
Cc1cc(C)cc(NC(=O)NCC(O)COc2ccc([N+](=O)[O-])cc2)c1 (centres undefined)	2.2	16.7	31.6*	27.0
O=C(O)c1cccc(NC(=O)C(Sc2cccc(NC(=O)c3cccc(Cl)c3)c2)c2ccccc2)c1 (centres undefined)	2.5	-3.6	41.6*	26.1
Cc1ccc(-c2n[nH]c3c2CN(C(=O)NCc2ccco2)CC3)cc1	-7.2	-69.6	-26.0	-16.8
CC(C)Oc1ccc(C(=O)OCC(=O)Nc2ccc(Oc3ccccc3)cc2)cc1	0.1	3.8	4.6	9.4
Cc1cccc(C)c1NC(=O)C1(NC(=O)c2ccc(Br)cc2)CCCCC1	15.8	25.6	35.5*	8.9
Cc1cc2nc(C)c(C/C=C/c3ccccc3)c(=O)n2[nH]1	11.5	35.3*	22.1	9.9
Cc1ccc2[nH]c(=O)c(CN(Cc3cccnc3)S(=O)(=O)c3ccccc3)cc2c1	4.1	9.9	-7.0	-4.1
O=C(CC(=O)c1c(F)cccc1F)c1ccccc1O	15.2	30.1*	25.6	26.3
CCc1nc(-c2ccc(C)c(S(=O)(=O)N3CCCC3)c2)no1	-0.4	-5.4	-0.6	1.9
CCOC(=O)c1ccc(NC(=O)CSc2nnc(CNC(=O)c3ccccc3F)o2)cc1	10.2	9.9	20.4	3.8
O=C(Nc1ccccc1)c1ccc(-c2nc(-c3ccc(Cl)cc3)cs2)cc1	-3.4	-8.7	-0.7	-4.2
Cc1ccnc(Sc2ncccc2O)c1	1.1	4.0	-13.3	-12.1
Cc1cc(C(=O)N2CCC(Nc3ncnc4c3CCC4)C2)nn1C (centres undefined)	5.8	8.3	5.2	-88.3
Nc1c(-c2ccc(Cl)cc2)cnc2nc(Sc3ncc(C(F)(F)F)cc3Cl)nn12	30.5*	33.0*	26.2	5.6
O=C(Cn1c(=O)n(Cc2ccc(F)cc2)c(=O)c2sccc21)Nc1cccc(Cl)c1	-7.8	27.9	65.0*	0.0
O=C(c1cscn1)N1CCC2(CN(Cc3ccc[nH]3)C2)C1	-36.7	-200.9	-49.4	-61.2
CCCCC(CC)CNC(=O)CCCn1c(=O)[nH]c2ccc(Br)cc2c1=O (centres undefined)	-3.3	1.4	-0.3	0.7
CS(=O)(=O)Nc1ccc2c(c1)nc1n2CCN(C2CCCC2)C1	-93.0	-400.9	-112.2	-100.5
CC1(C)Cc2c(c(N3CCOCC3)nc3sc4c(SCC(=O)N(c5ccccc5)c5ccccc5)ncnc4c23)CO1	2.6	-9.4	3.3	-0.2
Cc1nc(SCC(=O)N2CCc3ccccc32)c2oc3ccccc3c2n1	-6.0	-17.2	8.3	-4.7
CSc1ncc(C(=O)NC(C)c2ccccc2)c(-c2ccccc2)n1 (centres undefined)	10.9	23.1	60.3*	8.0
SMILES	OTUD3 block	USP30 inh	USP17 inh	USP28 block
Cc1cccc(OCC(=O)Nc2ccc3c(c2)NC(=O)CO3)c1	6.2	12.2	41.2*	3.6
Cc1ccc(-n2nc(C)c3c2NC(=O)CC3C(=O)c2cc3ccccc3o2)cc1C (centres undefined)	-4.2	-10.1	73.7*	-0.1
COc1ccccc1C(=O)Nc1cc(-c2ccc(F)c(F)c2)no1	9.6	44.0*	33.4*	8.7
Cc1ccc(NC(=O)c2ccc(N3C(=O)C(C)(C)CS3(=O)=O)cc2)cc1Cl	-3.7	-14.2	-0.1	-4.0
CCC(C)c1ccc(O[C@@H]2O[C@@H]3COC(c4ccccc4)O[C@H]3[C@H](O)[C@H]2NC(C)=O)cc1 (some centres undefined)	11.4	81.5*	40.4*	34.0*
COc1ccc(NC(=O)C2c3ccccc3C(=O)N(C3CCCC3)C2c2cccs2)c(OC)c1 (centres undefined)	16.9	39.9*	18.0	13.2
Cc1nc2ccccc2c(-c2ccccc2)c1C(=O)Nc1ccccc1	6.2	38.4*	8.3	15.9
COc1ccc(NC(=O)CN2C(=O)CC(c3ccccc3)S(=O)(=O)c3ccccc32)cc1 (centres undefined)	23.6	24.3	31.0*	13.7
O=C(Nc1nnc(-c2ccc(Br)cc2)o1)C(c1ccccc1)c1ccccc1	12.1	17.4	6.3	12.2
O=C(Cn1cc(S(=O)(=O)Cc2ccccc2F)c2ccccc21)N1CCCC1	-5.6	7.8	-11.3	0.3
COc1cccc2cc(C(=O)NCc3cnn4ccccc34)oc12	-16.6	-32.2	-2.8	-19.2
COc1cc(C(=O)OCc2csc(-c3ccccc3)n2)ccc1OCC(=O)Nc1ccc(F)cc1	36.0*	-65.9	48.9*	-2.4
Cc1ccccc1-n1ncc2c(N3CCN(c4ccc(F)cc4)CC3)ncnc21	3.2	-7.0	8.5	-10.6
Cc1cc2nc(NC(=O)NC3CCCCC3)sc2cc1C	24.9	35.8*	-39.0	13.6
O=S(=O)(c1ccc2c(c1)OCCO2)N(Cc1ccccc1)Cc1nnc(-c2ccccc2)o1	21.5	74.3*	.	23.4
COCC(=O)N1CCC(n2c(C3CC3)nc3sc(C)c(C)c3c2=O)CC1	-4.1	-0.3	0.3	-12.3
CCc1ccc(-c2nc(SCC(=O)Nc3ccc4[nH]c(=O)[nH]c4c3)n[nH]2)cc1	22.3	58.1*	36.7*	23.2
CC(CCc1ccccc1)NC(=O)Cn1c(=O)c2cccn2c2ccccc21 (centres undefined)	21.1	19.5	82.3*	14.9
O=C(NC1CCCC1)N1CC[C@@H]2CNS(=O)(=O)[C@@H]2CC1	-1.0	-0.2	0.8	-0.1
CC(C)OC(=O)c1cc2c(ccn2-c2ccc(F)cc2)n1CC(=O)NC1CCCCC1	46.7*	19.3	23.4	17.6
Cn1cc(-c2cnc(-c3cccc(F)c3)nc2)cc1C(=O)NCc1cccnc1	1.0	2.8	51.5*	0.0
Cc1cc2c(cc1S(=O)(=O)NCc1cccc(Cl)c1)OCC(=O)N2	-2.6	-7.0	-8.4	-2.2
CNS(=O)(=O)c1cc(C(=O)NCc2ccccc2)ccc1Cl	3.2	20.1	2.8	8.7
COc1ccc(S(=O)(=O)N2CCOC3(COc4ccccc4N(C)C3)C2)cc1OC (centres undefined)	-4.8	-14.6	-0.1	-5.2
Cc1cccn2c(NC(C)(C)C)c(C3CCN(C(=O)C4CCC(=O)N4)CC3)nc12 (centres undefined)	3.1	-3.0	1.0	-1.2
SMILES	OTUD3 block	USP30 inh	USP17 inh	USP28 block
Cc1ccc(N2CC(c3nc4ccccc4n3CCCOc3ccccc3)CC2=O)cc1 (centres undefined)	4.1	55.9*	60.5*	11.1
Cc1c(C)n(-c2ccccc2)c2ncn(CC(=O)NCc3cccc(F)c3)c(=O)c12	1.9	34.0*	13.0	-1.5
Cc1ccc(Cn2c(=O)c3ccccc3n3c(CCC(=O)NCCN4CCN(c5cccc(Cl)c5)CC4)nnc23)cc1	23.1	8.3	1.7	2.2
COCC1CN(C(=O)c2ccncn2)Cc2cnn(CC3CCCC3)c21 (centres undefined)	-9.5	-62.4	-20.3	-13.1
Cc1cnc(C(=O)N2CCCC(c3ncc(Cc4ccc(F)cc4)o3)C2)cn1 (centres undefined)	10.3	31.5*	5.9	14.1
Cc1nc(C2CN(Cc3nc4ccccc4n3C)CCO2)cc(=O)[nH]1 (centres undefined)	7.8	-0.1	7.8	11.9
Cn1nc(-c2ccccc2)c(CO)c1Sc1cccc(C(F)(F)F)c1	14.7	22.2	19.9	27.5
